Assay results from PubChem BioAssay AID1240 (Sanford-Burnham Center for Chemical Genomics, 2008).
Screen size: about 50,000 compounds; about 800 (1.6%) showed an effect of 50% or more. Shown is part of a subset that was picked to be rich in strong results.

Each compound was assayed against Bcl-2-like protein 10 (Homo sapiens) (UniProt Q9HD36) (assay: Phenotype converters, Bcl-B/TR3 peptide binding displacement, primary biochemical FP (AID 1240;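 also: 0% = Bcl-B with tracer peptide and DMSO and 100% = tracer peptide lacking Bcl-B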)). Conditions: GST-Bcl-B / FITC-TR3 peptide fluorescence polarization; stronger effect = higher value; compound at 3.75 mg/L.
Bcl-2-like protein 10 (Homo sapiens), sequence (Q9HD36 whole entry, looked up): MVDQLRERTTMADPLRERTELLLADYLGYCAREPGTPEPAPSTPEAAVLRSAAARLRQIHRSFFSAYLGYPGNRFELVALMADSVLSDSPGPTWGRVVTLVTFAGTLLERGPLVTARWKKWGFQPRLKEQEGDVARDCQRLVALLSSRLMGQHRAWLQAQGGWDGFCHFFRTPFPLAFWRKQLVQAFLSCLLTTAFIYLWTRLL

Point of comparison: `COc1cccc2c1NC(c1ccccc1Br)C1CC=CC21` (configuration not stated), displacement -4.2%. Against it:
- CC(=O)Oc1ccc(C(=O)N2c3ccccc3Sc3ccccc32)cc1 — lower, -7.2%
- Cc1onc(-c2c(F)cccc2Cl)c1C(=O)NCc1ccc(Cl)cc1 — lower, -6.9%
- COc1ccc(/C=C/C(=O)NCCc2c[nH]c3ccccc23)cc1OC — lower, -5%
- COc1ccc2c(Cl)c(C(=O)N/N=C/c3ccccn3)sc2c1 — higher, 7.8%
- O=C(Nc1ccccc1)Nc1nnc(SCc2ccc(F)cc2)s1 — higher, 13.5%
- Cn1c(=O)cc2c3c(c(Nc4cccc(Cl)c4)ccc31)C(=O)c1ccccc1-2 — higher, 15.7%
- Nc1c(Cl)cc2c(c1Oc1ccccc1)C(=O)c1ccccc1C2=O — higher, 8.6%
- Cn1c(=O)cc(-c2ccccc2)c2ccccc21 — higher, 7.4%
- Cn1c(=O)cc(-c2ccccc2)c2cc(Cl)ccc21 — higher, 14.7%
- CCCCCCCNc1ccc(NC(=O)c2ccccc2)c2c1C(=O)c1ccccc1C2=O — higher, 1.5%
- Cn1c(=O)cc2c3c(c(N)ccc31)C(=O)c1ccccc1-2 — higher, 139%
- Cn1c(=O)cc2c3c(c(N4CCCC4)ccc31)C(=O)c1ccccc1-2 — higher, 38.2%
- COCCCNc1ccc2c3c(nc(=O)n2C)-c2ccccc2C(=O)c13 — higher, 139%
- CCCCNc1ccc2c3c(cc(=O)n2C)-c2ccccc2C(=O)c13 — higher, 129%
- O=C1c2ccccc2C(=O)c2c(NCCO)ccc(NCCO)c21 — higher, 46.4%
- CCCCNc1cc(=O)n(C)c(=O)n1C — higher, 6.5%
- Cn1c(=O)cc2c3c(c(Oc4ccccc4)ccc31)C(=O)c1ccccc1-2 — higher, 108%
- O=C1N=C(N=Nc2c(O)[nH]c3ccccc23)S/C1=C/c1ccc(Br)cc1 — higher, 8.9%
- COc1ccc(OC(C)C(=O)Nc2ccc3c(c2)OCCO3)cc1 (configuration not stated) — lower, -4.5%
- CC(C)CC(NC(=O)c1ccccc1)C(=O)OCC(=O)N1c2ccccc2Sc2ccccc21 (configuration not stated) — higher, 9.1%
- COc1ccc(S(=O)(=O)N(CC(=O)N2CCN(c3ccccc3)CC2)c2ccc(C)cc2)cc1OC — higher, 6.1%
- C=CCc1ccccc1OCCOc1ccc(Br)cc1/C=C1/SC(=S)N(C)C1=O — higher, -1.8%
- CCCCOc1ccc(C(=O)N2CCN(c3cccc(C)c3C)CC2)cc1 — lower, -8.2%
- NNC(=O)COc1ccccc1OCCOCCOc1ccccc1OCC(=O)NN — lower, -10.4%
- COc1ccc(OC)c2c1C(=O)c1ccccc1C2=O — higher, 101%
- COc1ccccc1NS(=O)(=O)c1cccc2c1C(=O)c1ccccc1C2=O — higher, 3%
- COC1=C(c2ccccc2)C(=O)c2ccccc2C1=O — lower, -8.5%
- O=C1c2ccccc2-c2onc3ccc(Cl)c1c23 — higher, 40.4%
- O=C1C=Cc2ccccc2/C1=N/Oc1ccc2noc3c2c1C(=O)c1ccccc1-3 — higher, 25.9%
- CC(=O)c1ccc2c3c(onc13)-c1ccccc1C2=O — higher, 2.4%
- O=C1c2ccccc2-c2onc3ccc(Sc4ccccc4)c1c23 — higher, 17.9%
- CCOc1ccc(Nc2ccc3noc4c3c2C(=O)c2ccccc2-4)cc1 — higher, -2%
- CCOC(=O)c1ccc2c3c(onc13)-c1ccccc1C2=O — higher, 120%
- CCOc1ccc2noc3c2c1C(=O)c1ccccc1-3 — higher, 123%
- CC(C)CCOC(=O)c1ccc2c3c(onc13)-c1ccccc1C2=O — higher, 21%
- COc1ccc2noc3c2c1C(=O)c1ccccc1-3 — higher, 127%
- COc1cc2c(NCc3ccco3)cc(O)c(CC(=O)Nc3ccc(Cl)cc3)c2cc1OC — higher, 13%
- COc1ccc(OC)c(CN2CCN(S(C)(=O)=O)CC2)c1 — lower, -14%
- O=C(CSc1nnc(-c2ccco2)n1-c1ccccc1)CSc1nnc(-c2ccco2)n1-c1ccccc1 — higher, 15.9%
- C=CCNC(=O)C1CC(=O)N(c2ccc(C)cc2)C1 (configuration not stated) — lower, -7.4%
- Cc1cc(C)nc(NS(=O)(=O)c2ccc(NC(=O)CSc3ncn[nH]3)cc2)n1 — higher, 5.3%
- Nc1nc(Nc2nc(N3CCCC3)cc(C(F)(F)F)n2)cc(C(F)(F)F)n1 — higher, 12%
- CC1=C/C(=N/OS(=O)(=O)c2ccccc2)C=CC1=O — higher, 28.6%
- O=C1c2ccc(Oc3ccc([N+](=O)[O-])cc3)cc2C(=O)N1c1cccc(-c2nc3ccccc3o2)c1 — higher, -3.8%
- O=C(Nc1ccc(Cl)c(Cl)c1)c1cc([N+](=O)[O-])ccc1N1CCCCC1 — higher, 14%
- O=[N+]([O-])c1cccc2c1NC(c1ccc(Cl)cc1)C1CC=CC21 (configuration not stated) — higher, 7.5%
- COc1cccc2c1NC(c1ccc(Cl)cc1)C1CC=CC21 (configuration not stated) — higher, 9.1%
- O=C(O)c1cccc2c1NC(c1cccc3ccccc13)C1CC=CC21 (configuration not stated) — higher, 25.1%
- O=C(O)c1cccc2c1NC(c1ccc(Cl)cc1)C1CC=CC21 (configuration not stated) — higher, 148%
- O=C(O)c1cccc2c1NC(c1ccccc1Br)C1CC=CC21 (configuration not stated) — higher, 132%
- COc1cc(-c2ccccc2)nc(N)n1 — lower, -5.4%
- COc1ccc(/C=C/C(=O)Nc2ccc(Br)cc2C(=O)c2cc(OC)c(OC)c(OC)c2)cc1OC — higher, 1.6%
- COCC(=O)Nc1ccc2ccccc2c1 — higher, -2.7%
- Nc1ccc2nn(-c3ccc([N+](=O)[O-])cc3)nc2c1 — lower, -8.4%
- COc1ccc(OC)c(N=Cc2c(O)n(-c3ccccc3Cl)c(=O)[nH]c2=O)c1 — higher, 98.7%
- COc1ccccc1N=Cc1c(O)n(-c2ccccc2Cl)c(=O)[nH]c1=O — lower, -6.6%
- COc1ccc(N=Cc2c(O)n(-c3cc(OC)ccc3OC)c(=O)[nH]c2=O)cc1 — higher, 103%
- COc1ccc(N=Cc2c(O)n(-c3ccccc3OC)c(=O)[nH]c2=O)cc1 — higher, 9.4%
- COc1ccc(OC)c(N=Cc2c(O)n(-c3ccccc3C)c(=O)[nH]c2=O)c1 — higher, 7.3%
- COc1cccc(N=Cc2c(O)n(-c3cc(OC)ccc3OC)c(=O)[nH]c2=O)c1 — higher, -2%
- CCOC(=O)c1c[nH]c2cc(C(=O)OC)ccc2c1=O — lower, -19.8%
- CCC1=NN2C(=N)/C(=C/c3cccc(OCc4ccccc4F)c3)C(=O)N=C2S1 — higher, 6.1%
- Cc1ccc(/C=C(\C#N)c2nn(-c3ccccc3)c(N)c2C#N)cc1 — higher, 2.5%
- Cc1ccc(COc2c(Br)cc(/C=C(\C#N)c3nn(-c4ccccc4)c(N)c3C#N)cc2Br)cc1 — higher, 11.2%
- Cn1c(=O)n(C)c2cc(/C=C(\C#N)c3nn(-c4ccccc4)c(N)c3C#N)ccc21 — higher, 92.9%
- COC(=O)COc1ccc2c(=O)c(Oc3ccc(C(C)(C)C)cc3)coc2c1 — higher, 8%
- C/C(=N/NC(=O)COc1ccc(C)cc1)c1ccc([N+](=O)[O-])cc1 — higher, 1.6%
- CNS(=O)(=O)c1ccc(N/C=C(\C=O)c2nc3cc(Cl)ccc3o2)cc1 — higher, 12.6%
- O=C/C(=C\Nc1ccc(S(=O)(=O)CCO)cc1)c1nc2ccccc2o1 — higher, 9.7%
- O=C/C(=C\Nc1ccc(S(=O)(=O)CCO)cc1)c1nc2cc(Cl)ccc2o1 — higher, 88.3%
- Cn1c(O)c(N=NC(=O)c2ccccc2NC(=O)c2ccccc2)c2ccccc21 — higher, -4%
- COCCOC(=O)c1c(C)oc2ccc(OCc3c(F)c(F)c(F)c(F)c3F)cc12 — higher, 10.8%
- CCn1cc(/C=C2/C(=O)NN(c3ccccc3)C2=O)c2ccccc21 — higher, 13.1%
- CC(C)NC(=O)C1CC1(c1ccccc1)c1ccccc1 (configuration not stated) — higher, 4.7%
- Cc1ccc(-n2ccc(N)c(C#N)c2=O)cc1 — higher, 3.3%
- COc1ccc(/C=C2/SC(=O)N(CC(=O)Nc3ccc(F)c(Cl)c3)C2=O)cc1OC — higher, 12.3%
- COc1ccc(/C=C2/SC(=O)N(CC(=O)Nc3cc(C)on3)C2=O)cc1OC — higher, 12.8%
- COc1ccccc1NC(=O)CCN1C(=O)S/C(=C/c2ccc(OC)c(OC)c2)C1=O — higher, 34.6%
- COc1ccc(/C=C2\SC(=O)N(CCC(=O)Nc3ccccc3C)C2=O)cc1OC — higher, 79.4%
- COc1ccc(/C=C2\SC(=S)N(CCC(=O)Nc3ccccc3C)C2=O)cc1OC — higher, 15.4%
- COc1ccc(/C=C2/SC(=O)N(CC(=O)Nc3ccc(C)c(C)c3)C2=O)cc1OC — higher, 67%
- COC(=O)c1ccc(C(=O)OC)c(NC(=O)CC(c2ccccc2)c2ccccc2)c1 — higher, 63.5%
- COC(=O)c1ccc(C(=O)OC)c(NC(=O)/C=C/c2ccccc2)c1 — higher, 8.7%
- COC(=O)c1ccc(C(=O)OC)c(NC(=O)COc2ccccc2[N+](=O)[O-])c1 — higher, 66.9%
- CCC(C(=O)Nc1cc(C(=O)OC)ccc1C(=O)OC)c1ccccc1 (configuration not stated) — higher, 5%
- COC(=O)c1ccc(C(=O)OC)c(NC(=O)Cc2ccccc2[N+](=O)[O-])c1 — higher, 14.7%
- COC(=O)c1ccc(C(=O)OC)c(NC(=O)COc2ccccc2Cl)c1 — higher, 73.8%
- COC(=O)c1cc(NC(=O)COc2ccccc2[N+](=O)[O-])cc(C(=O)OC)c1 — higher, 13%
- COC(=O)c1ccc(C(=O)OC)c(NC(=O)COc2ccc(Cl)cc2C)c1 — higher, 5.4%
- COC(=O)c1ccc(C(=O)OC)c(NC(=O)/C=C/c2ccco2)c1 — higher, 63.5%
- COC(=O)c1ccc(NC(=O)CC(c2ccccc2)c2ccccc2)cc1 — higher, -0.2%
- COC(=O)c1ccc(C(=O)OC)c(NC(=O)COc2cccc(Cl)c2)c1 — higher, 1.2%
- COC(=O)c1ccc(C(=O)OC)c(NC(=O)/C=C/c2ccc(Cl)cc2)c1 — lower, -6.4%
- Cc1ccc(-c2[nH]n3c(=O)cc(-c4ccccc4)nc3c2C)cc1 — higher, 15.2%
- CN(C)CCCNC(=O)/C=C/c1ccc(Cl)cc1 — higher, 14%
- COc1cc(C(=O)Nc2cccc(-c3cc4ccccc4oc3=O)c2)cc(OC)c1OC — higher, 3.9%
- CCOc1ccc(NC2=C(Cl)C(=O)N(c3ccc(Br)cc3)C2=O)cc1 — lower, -4.8%
- CC(=O)Nc1sc2c(c1C(N)=O)CCC(C)C2 (configuration not stated) — higher, 10.6%
- CC1CCc2c(sc(NC(=O)/C=C/c3ccccc3)c2C(N)=O)C1 (configuration not stated) — higher, 10.5%
- CC1CCc2c(sc(NC(=O)/C=C/c3ccc4c(c3)OCO4)c2C(N)=O)C1 (configuration not stated) — higher, 144%
- OCc1c(O)cnc2ccccc12 — higher, 19.4%
- O=c1[nH]c(-c2ccc(-c3ccc(F)cc3)o2)nc2sc3c(c12)CCCC3 — lower, -13.3%
- CC(/C=C1\SC(N2CCN(C3=NC(=O)/C(=C\C(C)=C\c4ccccc4)S3)CC2)=NC1=O)=C\c1ccccc1 — lower, -9%
- O=C1NC(=O)/C(=C/c2cccnc2)S1 — higher, 12%
- CCc1ccc(/C=C2/C(=O)NC(=O)N2C(C)=O)cc1 — higher, 13.8%
- CC(=O)N1C(=S)NC(=O)/C1=C\c1cccnc1 — higher, 93.4%
